Key:
Details in all cases: concentration: 1 μM, replicates: in singlicate; n = 1
SRPK1 = test system: SRPK1
SRPK2 = test system: SRPK2
SRPK3 = test system: SRPK3
STK16 = test system: STK16
STK33 = test system: STK33
STK35 = test system: STK35
STK36 = test system: STK36
STK39 = test system: STK39
SYK = test system: SYK
SgK110 = test system: SgK110
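Note: KINOMEscan kinase panel screen.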

Structure (SMILES)	%Inh (SRPK1)	%Inh (SRPK2)	%Inh (SRPK3)	%Inh (STK16)	%Inh (STK33)	%Inh (STK35)	%Inh (STK36)	%Inh (STK39)	%Inh (SYK)	%Inh (SgK110)
Cc1nnc(-c2ccc3ncn(-c4ccc(S(C)=O)cc4)c3c2)o1 (centres unmarked)	0%	0%	0%	29%	0%	0%	22%	0%	0%	2%
Nc1nc(-c2ccccc2F)c(-c2ccnc3ccccc23)s1 [GW560459]	25%	0%	0%	7%	0%	0%	0%	1%	32%	0%
O=C(Nc1ccc2c(c1)OCO2)NC1CCN(c2ccnc(NCc3ccc(F)cc3)n2)CC1 [GSK1379859]	28%	0%	0%	7%	0%	0%	0%	0%	16%	0%
Fc1cccc(CSc2nnc(-c3ccc4c(c3)CCO4)o2)c1	1%	0%	16%	0%	6%	0%	16%	16%	0%	13%
COC(=O)c1c(-c2ccccc2)c2cc(Br)ccc2c(=O)n1Cc1ccc(S(C)(=O)=O)cc1	0%	0%	1%	38%	2%	0%	10%	2%	0%	6%
Cc1nnc(-c2ccc(C)c(-c3ccc(C(=O)O)cc3)c2)o1 [GW608005]	35%	0%	7%	0%	0%	0%	0%	1%	0%	0%
Nc1n[nH]c2nnc(-c3ccccc3)c(-c3ccccc3)c12 [GW554060]	0%	0%	9%	25%	0%	0%	0%	35%	0%	0%
COc1ccc(-c2cc3c(C)nc(N)nc3n([C@H]3CC[C@H](OCCO)CC3)c2=O)cn1	0%	0%	0%	0%	0%	8%	0%	0%	1%	25%
COc1ccc(-c2cc3c(C)nc(N)nc3n([C@H]3CC[C@H](O)CC3)c2=O)cn1	21%	0%	0%	0%	0%	0%	0%	0%	0%	0%
O=C(NCCNc1ccnc(Nc2ccc(F)cc2)n1)Nc1ccc2c(c1)OCO2 [GSK1379882]	17%	24%	0%	23%	0%	0%	0%	12%	0%	0%
O=C(Nc1n[nH]c2cc(-c3ccccc3F)ccc12)C1CC1 [SB-733371]	10%	0%	38%	0%	0%	11%	0%	2%	17%	0%
CCn1c(-c2ccoc2)nc2cnccc21 [SB-733887]	41%	18%	0%	1%	0%	0%	0%	0%	26%	0%
C[C@@H]1CC[C@H](C(=O)NC2CCCCC2)CN1c1cc(-c2ccc3c(N)n[nH]c3c2)nc(N)n1 [GSK2291363]	77%	5%	36%	21%	57%	0%	0%	0%	37%	0%
CCCNC(=O)Nc1ccc(Oc2ncnc3ccn(C)c23)cc1	25%	0%	10%	11%	0%	0%	32%	0%	0%	41%
CCCC(=O)Nc1n[nH]c2ncc(-c3cccc4ccccc34)cc12 [SB-642057]	16%	0%	0%	24%	0%	4%	0%	6%	0%	0%
COc1cc2nccc(Nc3ccc(OCc4ccc(NC(C)=O)cc4)cc3)c2cc1OC.Cl [GW440135]	42%	12%	23%	2%	15%	3%	29%	3%	6%	21%
Cc1nn2c(=O)cc(N3CCOCC3)nc2n1Cc1cccc(Cl)c1Cl [GSK2342769]	19%	0%	0%	0%	0%	0%	0%	10%	8%	0%
